Source: publication PMC12864922, “TDP-43 directly inhibits mRNA accumulation in neurites through modulation of mRNA stability”
Over roughly 9,900 sequences, “r (bound/input frequency ratio)” has its median near 0.7; the highest 2% begin near 6.5. Shown is part of a subset that was picked to be rich in the highest values.

B1: ENSMUSG00000029636.74|Wasf3 (ssRNA)
RNA: GGGAGUUCUACAGUCCGACGAUCGCUUCGAUAUCCGCAUGCUACCCACGUCAGCUCUCUGCAAGAUCACUGGCUGUGUGUCUCAGUGAUGUCUUCCAACCAGUGGGUGAUACGUUUUCCUGUUUCUUCCCUUUGCAAAUUGAAUUCCAGGUAGAUAUGGUUGUAGAGGGGAAAGUUUAACAAAUCAGAAUGAAAUGUUUGUCUGUUUGCACACUGGGCCUGGUGGCCUCCAAGGAAAUGUGUACGAUCGUUUGCUUUCUCUAUCUUGGCGCUUGCAACCGAGAGCGGCCAUUUUUAUGAGGGGCUCUUGCGGUCGCACUAGUGUGGAAUUCUCGGGUGUCAAGG
B2: ENSMUSG00000004113.257|Cacna1b|213:217 (ssRNA)
RNA: GGGAGUUCUACAGUCCGACGAUCGCUUCGAUAUCCGCAUGCUAGAUGCUGAAGAGUGCAAAACGCUAGCAAAGAAGAGGCUGGGGUUAGAGGAAGAAGCCCGCACUGGCCGUGUUACAAGAAACUGGCAGGAAGGAAAUGGCCCUGGAACAGGCCAGGUGCCUAGAGCUAAGUCAGGCCCCUGGCUUAGCACUAGAAAAAAUAAAACCUCAUGGCUGCUUUGCAAAGGGAAAACCCAUGCUCAGGAAGGUGUUCACACACCACAGAUAGCUGGGAGGCCACGAGAGAAAGGUUGCACACAGACCUCUUGCGGUCGCACUAGUGUGGAAUUCUCGGGUGUCAAGG
B3: ENSMUSG00000028439.88|Fam219a (ssRNA)
RNA: GGGAGUUCUACAGUCCGACGAUCGCUUCGAUAUCCGCAUGCUAGGAAAGGGGUUUUGAGAAGAAAAGGAUCCAAGCAAUGGGGGCAGUUCUCACACCUCAGAGCCCCUCUCCCCAAACCCUGUGCCAGCCCAUAUACCUAUUUGUGUUUUCCCCUCAUCUCCAGAUGGGAAGCCUGGCAGCGCUGUCCAAAGGGAUACUGUCUCUCCAUUAGAUAACUCCUUCCACUGUCUCCCUCCCCCGCUUUCUUACUUUCUGAGGGUUGGGAAGGUAAGAUGGGCCUUAGAGAGAAGCCAGGUUUGGGGCUCUUGCGGUCGCACUAGUGUGGAAUUCUCGGGUGUCAAGG
B4: ENSMUSG00000031028.91|Tub (ssRNA)
RNA: GGGAGUUCUACAGUCCGACGAUCGCUUCGAUAUCCGCAUGCUACAAGCUGUAUGUAGAAAAAGCUCUGGUGGUCAGCAGAAAGCACUCCCACUUCAAAAGGGCCCAUUAGGCCCAAAGGGGGUUAGGAGUGGUAGGGAUAGGUGCGUGGCAGGUCCCUGCUAGGAUUGCAGGGGCCUGGCCAUGUGUAUUAGCUGGAGGCUUAGAAUGCUAGCUCAUUUGUUGCUACAGAUUUGCCCAGUGCUUGCACACGUAAGAACCCAGCUCUCAAGGCCAAAUAUCUGAGUGGAUGGGGAUGAUAGGAGCUCUUGCGGUCGCACUAGUGUGGAAUUCUCGGGUGUCAAGG
B5: ENSMUSG00000031028.31|Tub|122:126 (ssRNA)
RNA: GGGAGUUCUACAGUCCGACGAUCGCUUCGAUAUCCGCAUGCUACUGCCUGCCAAGACAGCCCUGCCUACCCUCUGUUCAUAGGCCCUCUAUGGGCUUUCUGGCCUUACCAACCAGAGACUGGCUGCUCUGCCUCUGCUGCUGAAGCAGGGGGGACAGCAAAUGGCAUACACAGGAGAAGAAUAUUUCUGUGCCCCAAGGUCAACACACAUGCCCAGUCCUGGGUCAGUCCCCUGCUGCAGUGGUGUUAUCACACCGGAAAGCCUCUUCACCUGGAGGUACAGAGGGAGAGGAAGCACAAGCCUCUCUUGCGGUCGCACUAGUGUGGAAUUCUCGGGUGUCAAGG
B6: ENSMUSG00000042529.154|Kcnj12 (ssRNA)
RNA: GGGAGUUCUACAGUCCGACGAUCGCUUCGAUAUCCGCAUGCUAAACACCAGAGUGGGUGCUUCUUAGAAAAGGACACUCAGGAAAUUAGUAUGGGGUCUGGGUCCCACAUCCCCAGGAAGUGGGUCAGCCCCACGUCCCCCGCUGGACUCACAGCUUGAGUUGUGCCUUAGAGACUCUGGUUGUCUGGCUUCCGUCAUUUCUGGUUUUCUCAGACUUGUUUAAUCUUUCCCUACUGCCCUAAGUCCACUCAUGAAGCUCCCCAGGCCCUUCUGAGAUUGCAGAGGCUGCUUGCUCAUAGCCAUCUCUUGCGGUCGCACUAGUGUGGAAUUCUCGGGUGUCAAGG
B7: ENSMUSG00000061578.1390|Ksr2|74:78;177:181 (ssRNA)
RNA: GGGAGUUCUACAGUCCGACGAUCGCUUCGAUAUCCGCAUGCUACUUUGUAAAUGAUUCUGUUGCCUUUUUCUAAACACAAAGUAUAUAUACCUAUAAAUGCUAUAUAUAUUAUAUAACACAAUAUACAUAAAGACUACUUCUUGUACAGCCCUCCACGGACCUCAGGCCCACUGUUUUCUCCAUGUCUGUCUGUACUGACUGUUGCAGAAUGAGCUGAUCAUACAUCUUGAUUCUCCAUUUUCCUUCUGGACCACAUGUCUCUUCCUUUUCCUUUUUAGAUCUGUCUUGCUCUCUGUCUCUCUCUCUUGCGGUCGCACUAGUGUGGAAUUCUCGGGUGUCAAGG
B8: ENSMUSG00000022095.44|Fam160b2 (ssRNA)
RNA: GGGAGUUCUACAGUCCGACGAUCGCUUCGAUAUCCGCAUGCUACUGGCUCCUAAGGCAGUGGUAUUCUUGGAGCCUUUUAGAGGAGCUAGAGGAUGGCCAGUGAGCGCCUAGAUGCUGCCCUGCAUGUGUUGCGUGACUAUCUCUGCUAUAUUGUGACCAGGGCCACAACAUGAGACAACUCCAGGGGCCAGGGAGAUGAACUGCUGUCUUUGAGGCUGGCUAAAAAAACAAUCCAGUCCAGAGAGAUGGGGAGGGGGGGAGCAAGAACCCUGUCUGUUACAUUAGGUAUCAUGGAAGCUGCUCUCUUGCGGUCGCACUAGUGUGGAAUUCUCGGGUGUCAAGG
B9: ENSMUSG00000029636.316|Wasf3 (ssRNA)
RNA: GGGAGUUCUACAGUCCGACGAUCGCUUCGAUAUCCGCAUGCUAUGGCAAAACUUUUUUUGGUAAGGUCCUUAUGCUCUCAGGGUGGAGGGAAGACAUUAAAGCUACGCAGCCAUUGUCAGGAUUUUUUCUACUGAUGUCACAUCAGAAUAUAACUAGUGGCUCCUUACUCACAAAUGUUCACGAGCUUCUCCGUUGUCACUUGUCCUGUAGUUUUGCCAACAAGUUAAUUUUAGUUUGAUUUUAUAGCUAGAGAGAAAGCUUUUGCCCGUUGCAUUCUGUAACCUUCAAAAGAAUGAGAAACGCUCUUGCGGUCGCACUAGUGUGGAAUUCUCGGGUGUCAAGG
B10: ENSMUSG00000061578.330|Ksr2|114:118 (ssRNA)
RNA: GGGAGUUCUACAGUCCGACGAUCGCUUCGAUAUCCGCAUGCUACUCCAAGGAAGCCAGGGGAGGGGGACUCCUCAGGAAGGAGUGACCAGUCACCUGCCUCCCAGGGUUCUGCCUUGCCCUUAAGCUAGGGUCCUUCAAGCAUCCACAGACUUAGACACACGUGGUAACAUGCUUGUAAUCCUGGCACUCUGGAGGCUGAGGCAGGAGGAUAACAAGUCUAGACUAUAUAUGAUUUCUGAGGGUCUGUUAGUGAAUAAGUACCUGGAUGACAUGGGACAAGUCCCAGCCUUCCCUGCUCCUGCCUCUUGCGGUCGCACUAGUGUGGAAUUCUCGGGUGUCAAGG
B11: ENSMUSG00000061578.809|Ksr2 (ssRNA)
RNA: GGGAGUUCUACAGUCCGACGAUCGCUUCGAUAUCCGCAUGCUACUUUGCCUCUACUAGAUGAUCUUGCAUCUGUCUUUGUGGGACUCUUUUUAUGAGGAACCAGUCCUGUUGAAUCGGGGUGCUCUGUAUUAGUUAUUUUUGUAACUUGUGAUUGUAACCAAAUGCCCGAUAGAAACAGCAUUCUGGCUCACAGUUUCAAAGGGCUCAGUCCAUAGCUGCCUGACUCUGUGUUUCUAGGCCUUUCUUGAGGCAAGUGUUCAUCAUGAUAGUGUGAGGGUGAGGAGGAGUUUCUUCAUGGCAAACUCUUGCGGUCGCACUAGUGUGGAAUUCUCGGGUGUCAAGG
B12: ENSMUSG00000034801.220|Sos2 (ssRNA)
RNA: GGGAGUUCUACAGUCCGACGAUCGCUUCGAUAUCCGCAUGCUAAUUUGACUAAUUUGUAAGUCUGGAACAAAAGUGUCUUAUGGCAUAAGAACCAACUGCCAUUGUCAAACCUAUUAACUGUCUUUAAUCUCGUGUUAACUGAAAUUUUUGAAAAGUUUUUCCAGAUUAGUAAUAUUUAAACAGAAAAUACUUUAAAAAGCUUUAUUAAAUUUUUUAAUCAGGAUAAAGCUUUGCCAUUUGGAUACUAUCAUUCAAAGUGAUCAAGGUAUGUAUGUUAUGCUGAUAGUGCAGUAGCAGCCAUUCUCUUGCGGUCGCACUAGUGUGGAAUUCUCGGGUGUCAAGG
B13: ENSMUSG00000031028.102|Tub (ssRNA)
RNA: GGGAGUUCUACAGUCCGACGAUCGCUUCGAUAUCCGCAUGCUAGGCCCAAAGGGGGUUAGGAGUGGUAGGGAUAGGUGCGUGGCAGGUCCCUGCUAGGAUUGCAGGGGCCUGGCCAUGUGUAUUAGCUGGAGGCUUAGAAUGCUAGCUCAUUUGUUGCUACAGAUUUGCCCAGUGCUUGCACACGUAAGAACCCAGCUCUCAAGGCCAAAUAUCUGAGUGGAUGGGGAUGAUAGGAGUCAUCCAGUAGACUCCCUACAUCAGGGCUCUCAGCAGCCCCAGCACAACACCUAUGACACACACACCUCUUGCGGUCGCACUAGUGUGGAAUUCUCGGGUGUCAAGG

Each binder was assayed against TDP-43 (Homo sapiens, UniProt Q13148 1-414) (assay: RNA Bind-n-Seq with designed 260-mer pool; 25 mM Tris-HCl, 150 mM KCl, 3 mM MgCl2, BSA (printed 500 mg/mL), 20 units/mL SUPERase IN; pH not stated; 500 nM RNA pool, 1 h, 4 C; TDP-43 5, 50, 500 nM; high values mean tight binding). Conditions: protein: recombinant; tags: SBP (GST cleaved off with PreScission; pGEX-GST-SBP).
Summary of the method: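 In 25 mM Tris-HCl, 150 mM KCl, 3 mM MgCl2, BSA and SUPERase IN, 500 nM of an in vitro-transcribed 260-nt 3′ UTR oligo pool was incubated for 1 h at 4 °C with SBP-tagged TDP-43 (5, 50 or 500 nM) captured on streptavidin beads. RNA remaining after washes was biotin-eluted, reverse transcribed, PCR-amplified and sequenced. Binding, R, is the bound-sample abundance of each oligo, normalized to mapped reads, divided by its abundance in input. Each duplicate used a separate, independent protein batch.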

Chain of TDP-43 (Q13148 whole entry): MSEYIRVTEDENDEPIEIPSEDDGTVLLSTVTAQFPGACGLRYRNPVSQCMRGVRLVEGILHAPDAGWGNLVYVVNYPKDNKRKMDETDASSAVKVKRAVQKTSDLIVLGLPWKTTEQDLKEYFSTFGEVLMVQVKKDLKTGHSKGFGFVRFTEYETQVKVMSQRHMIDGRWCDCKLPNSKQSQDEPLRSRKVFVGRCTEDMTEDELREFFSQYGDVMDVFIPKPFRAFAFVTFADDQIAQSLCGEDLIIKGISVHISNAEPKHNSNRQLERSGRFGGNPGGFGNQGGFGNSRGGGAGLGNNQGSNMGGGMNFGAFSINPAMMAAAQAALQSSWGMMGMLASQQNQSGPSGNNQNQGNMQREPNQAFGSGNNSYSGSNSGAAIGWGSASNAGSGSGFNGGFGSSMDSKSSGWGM

| Binder | binding signal |
| --- | --- |
| B1 | 2.22 R (bound/input frequency ratio) |
| B2 | 0.718 R (bound/input frequency ratio) |
| B3 | 0.765 R (bound/input frequency ratio) |
| B4 | 5.97 R (bound/input frequency ratio) |
| B5 | 0.475 R (bound/input frequency ratio) |
| B6 | 0.462 R (bound/input frequency ratio) |
| B7 | 0.257 R (bound/input frequency ratio) |
| B8 | 1.48 R (bound/input frequency ratio) |
| B9 | 0.157 R (bound/input frequency ratio) |
| B10 | 1.65 R (bound/input frequency ratio) |
| B11 | 0.455 R (bound/input frequency ratio) |
| B12 | 0.0389 R (bound/input frequency ratio) |
| B13 | 1.03 R (bound/input frequency ratio) |
